{"source": "PubChem BioAssay (NCATS)", "key": {"[1]": {"test": "Validation screen for inhibitors of Lassa infection (AID 463096)"}, "[2]": {"test": "Inducers of the Endoplasmic Reticulum Stress Response (ERSR) in human glioma: Validation (AID 504836; active means well fitted curve in the direction sought with a large enough effect; an effect the other way counts as inactive or inconclusive)", "summary_of_the_method": "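ERSR induction read as luciferase luminescence (Bright-Glo, 10 min at room temperature) in stably transfected human U87-MG glioma cells exposed to compounds for 16 h, using GRP78 as sensor.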"}, "[3]": {"test": "qHTS for Inhibitors of the Functional Ribonucleoprotein Complex (vRNP) of Lassa (LASV) Arenavirus: LASV Primary Screen - GLuc reporter signal (AID 1347082; calls by dose curve; tested in HEK293 reporter line; further: nearly all actives have a fitted effect of over 60% in size)"}, "[4]": {"test": "qHTS for Inhibitors of the Functional Ribonucleoprotein Complex (vRNP) of Lassa (LASV) Arenavirus: Viability assay - alamar blue signal for LASV Primary Screen (AID 1347083; calls by dose curve; tested in HEK293 reporter line; further: nearly all actives have a fitted effect of over 80% in size)"}, "[5]": {"test": "qHTS for Inhibitors of the Functional Ribonucleoprotein Complex (vRNP) of Lymphocytic Choriomeningitis Arenaviruses (LCMV): Viability assay - alamar blue signal for LCMV Primary Screen (AID 1347085; calls by dose curve; tested in HEK293 reporter line; further: nearly all actives have a fitted effect of over 80% in size)"}, "[6]": {"biological_target": "Nucleoprotein (Lymphocytic choriomeningitis virus (strain Armstrong)) (UniProt P09992)", "sequence (P09992 whole entry, looked up)": "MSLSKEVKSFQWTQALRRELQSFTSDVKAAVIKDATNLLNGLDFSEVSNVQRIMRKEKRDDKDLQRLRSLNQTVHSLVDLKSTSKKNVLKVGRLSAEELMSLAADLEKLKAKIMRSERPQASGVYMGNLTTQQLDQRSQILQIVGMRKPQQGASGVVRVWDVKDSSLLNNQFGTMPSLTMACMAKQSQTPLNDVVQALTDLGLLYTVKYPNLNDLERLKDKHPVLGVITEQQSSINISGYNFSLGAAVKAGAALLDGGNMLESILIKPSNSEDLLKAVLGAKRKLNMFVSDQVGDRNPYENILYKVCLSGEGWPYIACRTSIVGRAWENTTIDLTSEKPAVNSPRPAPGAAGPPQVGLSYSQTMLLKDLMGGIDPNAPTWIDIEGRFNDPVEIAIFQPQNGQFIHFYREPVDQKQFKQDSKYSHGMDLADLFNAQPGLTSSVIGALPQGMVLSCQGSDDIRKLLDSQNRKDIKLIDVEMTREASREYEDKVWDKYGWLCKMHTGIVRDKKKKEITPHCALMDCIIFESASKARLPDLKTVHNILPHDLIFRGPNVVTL", "test": "qHTS for Inhibitors of the Functional Ribonucleoprotein Complex (vRNP) of Lymphocytic Choriomeningitis Arenaviruses (LCMV): LCMV Primary Screen - GLuc reporter signal (AID 1347086); further: nearly all actives have a fitted effect of over 70% in size"}, "[7]": {"test": "Primary qHTS for inhibitors of SARS-S pseudo-typed particle cell entry (AID 1479145); further: nearly all actives have a fitted effect of over 45% in size"}, "[8]": {"test": "Primary qHTS for Huh7 cytotoxicity: counterscreen for inhibitors of MERS-S pseudotyped particle cell entry (AID 1479147)", "conditions": "outcome: at 57.1 µM (top of the series) unless noted"}, "[9]": {"test": "Primary qHTS for inhibitors of MERS-S pseudo-typed particle cell entry (AID 1479149); further: nearly all actives have a fitted effect of over 60% in size"}, "[10]": {"test": "Primary qHTS for Vero E6 cytotoxicity: counterscreen for inhibitors of SARS-S pseudo-typed particle cell entry (AID 1479150)", "conditions": "outcome: at 57.1 µM (top of the series) unless noted"}, "[11]": {"test": "Cytotoxicity counterscreen for inhibitors of SARS-CoV-2 cell entry (AID 1645845); further: nearly all actives have a fitted effect of over 50% in size", "summary_of_the_method": "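ATP-content luminescence (ATPLite 1step, 15 min RT) read after 48 h compound exposure of Expi293F cells stably expressing human ACE2; normalized to cells-only wells and media-only wells.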"}, "[12]": {"test": "Primary qHTS to identify inhibitors of SARS-CoV-2 cell entry (AID 1645846); further: nearly all actives have a fitted effect of over 45% in size", "conditions": "activity change, negative = inhibition: at 57.1 µM (top of the series) unless noted", "summary_of_the_method": "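Luminescence readout (Bright-Glo luciferase) 48 h after pseudoparticle addition. HEK293-ACE2 cells, 1500/well; compound pre-incubation 1 h; Normalized to spike PP and bald PP.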"}, "[13]": {"biological_target": "Alpha-galactosidase (Coffea arabica) (UniProt Q42656)", "sequence (Q42656 whole entry, looked up)": "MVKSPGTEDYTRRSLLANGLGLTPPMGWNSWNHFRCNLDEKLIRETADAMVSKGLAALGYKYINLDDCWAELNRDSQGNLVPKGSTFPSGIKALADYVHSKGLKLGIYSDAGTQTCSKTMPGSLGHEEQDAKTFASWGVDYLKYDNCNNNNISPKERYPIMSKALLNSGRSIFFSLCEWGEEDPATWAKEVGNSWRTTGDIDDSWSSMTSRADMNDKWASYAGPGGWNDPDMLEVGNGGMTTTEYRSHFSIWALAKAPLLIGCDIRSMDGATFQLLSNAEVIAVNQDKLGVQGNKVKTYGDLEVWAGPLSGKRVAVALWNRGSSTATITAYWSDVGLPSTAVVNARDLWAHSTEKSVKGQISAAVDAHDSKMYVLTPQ", "test": "Counterscreen for Glucocerebrosidase Inhibitors: qHTS Assay for Coffee Bean alpha-Galactosidase at pH 4.5 (AID 957; active means well fitted curve in the direction sought with a large enough effect; an effect the other way counts as inactive or inconclusive)", "summary_of_the_method": "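Quantitative HTS of compounds (0.7 nM to 77 uM) against coffee bean alpha-galactosidase at pH 4.5, measuring 4-methylumbelliferone fluorescence released from 80 uM substrate.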"}, "[14]": {"biological_target": "Alpha-galactosidase (Coffea arabica) (UniProt Q42656)", "test": "Counterscreen for Glucocerebrosidase Inhibitors: qHTS Assay for Coffee Bean alpha-Galactosidase at pH 5.9 (AID 998; active means well fitted curve in the direction sought with a large enough effect; an effect the other way counts as inactive or inconclusive)", "summary_of_the_method": "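Fluorogenic 4-MU substrate hydrolysis, 80 uM substrate and 2 nM coffee bean alpha-galactosidase, pH 5.9 citrate buffer, 20 min at room temperature, then NaOH/glycine stop. Titration 0.7 nM–77 uM, normalized to no-enzyme and enzyme controls, AC50 via Hill equation.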"}}, "note": "Where “and” joins values, the source holds several entries; their conditions need not be identical. Equal entries are not always repeated. Results filed as inconclusive are left out. A call without a number means that no potency is given here. Calls of active or inactive are those of the source. Unless noted, the call rests on the fitted dose curve."}
{"smiles": "NC(=O)c1cc[n+](CC2=C(C(=O)O)N3C(=O)[C@@H](NC(=O)[C@@H](c4ccccc4)S(=O)(=O)[O-])[C@H]3SC2)cc1", "values": [{"measurement": "Potency", "setting": "[1]", "value": "inactive"}, {"measurement": "outcome", "setting": "[2]", "value": "inactive"}, {"measurement": "Potency", "setting": "[3]", "value": "inactive"}, {"measurement": "Potency", "setting": "[4]", "value": "inactive"}, {"measurement": "Potency", "setting": "[5]", "value": "inactive"}, {"measurement": "Potency", "setting": "[6]", "value": "inactive"}, {"measurement": "Potency", "setting": "[7]", "value": "inactive"}, {"measurement": "outcome", "setting": "[8]", "value": "inactive"}, {"measurement": "Potency", "setting": "[9]", "value": "inactive"}, {"measurement": "outcome", "setting": "[10]", "value": "inactive"}, {"measurement": "Potency", "setting": "[11]", "value": "inactive"}, {"measurement": "activity change, negative = inhibition", "setting": "[12]", "value": 2.35, "unit": "%"}]}
{"smiles": "NCC1CCC(C(=O)O)CC1", "note": "(stereo unspecified)", "values": [{"measurement": "Potency", "setting": "[3]", "value": "inactive"}, {"measurement": "Potency", "setting": "[4]", "value": "inactive"}, {"measurement": "Potency", "setting": "[5]", "value": "inactive"}, {"measurement": "Potency", "setting": "[6]", "value": "inactive"}, {"measurement": "outcome", "setting": "[7]", "value": "inactive [at 11.4 µM]"}, {"measurement": "outcome", "setting": "[8]", "value": "inactive [at 11.4 µM]"}, {"measurement": "activity change, negative = inhibition", "setting": "[9]", "value": "2.4% [at 11.4 µM] (inactive)"}, {"measurement": "outcome", "setting": "[10]", "value": "inactive [at 11.4 µM]"}, {"measurement": "Potency", "setting": "[11]", "value": "inactive"}, {"measurement": "Potency", "setting": "[12]", "value": "inactive"}]}
{"smiles": "CC(/C=C/C=C(\\C)C(=O)O[C@@H]1O[C@H](CO[C@@H]2O[C@H](CO)[C@@H](O)[C@H](O)[C@H]2O)[C@@H](O)[C@H](O)[C@H]1O)=C\\C=C\\C=C(C)\\C=C\\C=C(/C)C(=O)O[C@@H]1O[C@H](CO[C@@H]2O[C@H](CO)[C@@H](O)[C@H](O)[C@H]2O)[C@@H](O)[C@H](O)[C@H]1O", "values": [{"measurement": "Potency", "setting": "[3]", "value": "inactive"}, {"measurement": "Potency", "setting": "[4]", "value": "inactive"}, {"measurement": "Potency", "setting": "[5]", "value": "inactive"}, {"measurement": "Potency", "setting": "[6]", "value": "inactive"}, {"measurement": "Potency", "setting": "[7]", "value": "inactive"}, {"measurement": "outcome", "setting": "[8]", "value": "inactive"}, {"measurement": "Potency", "setting": "[9]", "value": "inactive"}, {"measurement": "outcome", "setting": "[10]", "value": "inactive"}, {"measurement": "Potency", "setting": "[11]", "value": "inactive"}, {"measurement": "activity change, negative = inhibition", "setting": "[12]", "value": -12.5, "unit": "%"}]}
{"smiles": "CN[C@H](CC(C)C)C(=O)N[C@H]1C(=O)N[C@@H](CC(N)=O)C(=O)N[C@H]2C(=O)N[C@H]3C(=O)N[C@H](C(=O)N[C@H](C(=O)O)c4cc(O)cc(O)c4-c4cc3ccc4O)[C@H](O)c3ccc(c(Cl)c3)Oc3cc2cc(c3O[C@@H]2O[C@H](CO)[C@@H](O)[C@H](O)[C@H]2O[C@H]2C[C@](C)(N)[C@H](O)[C@H](C)O2)Oc2ccc(cc2Cl)[C@H]1O", "values": [{"measurement": "Potency", "setting": "[1]", "value": "inactive"}, {"measurement": "Potency", "setting": "[3]", "value": "inactive"}, {"measurement": "Potency", "setting": "[4]", "value": "inactive"}, {"measurement": "Potency", "setting": "[5]", "value": "inactive"}, {"measurement": "Potency", "setting": "[6]", "value": "inactive"}, {"measurement": "Potency", "setting": "[7]", "value": "inactive"}, {"measurement": "outcome", "setting": "[8]", "value": "inactive [at 26.4 µM]"}, {"measurement": "Potency", "setting": "[9]", "value": "inactive"}, {"measurement": "outcome", "setting": "[10]", "value": "inactive"}, {"measurement": "Potency", "setting": "[11]", "value": "inactive"}, {"measurement": "activity change, negative = inhibition", "setting": "[12]", "value": "-14.9% [at 27.1 µM] and -31.1% [at 27.1 µM]"}]}
{"smiles": "CC(=O)O[C@H]1Cc2ccccc2N(C(N)=O)c2ccccc21", "values": [{"measurement": "outcome", "setting": "[2]", "value": "inactive"}, {"measurement": "Potency", "setting": "[3]", "value": "inactive"}, {"measurement": "Potency", "setting": "[4]", "value": "inactive"}, {"measurement": "Potency", "setting": "[5]", "value": "inactive"}, {"measurement": "Potency", "setting": "[6]", "value": "inactive"}, {"measurement": "outcome", "setting": "[8]", "value": "inactive"}, {"measurement": "Potency", "setting": "[9]", "value": "inactive"}, {"measurement": "outcome", "setting": "[10]", "value": "inactive"}, {"measurement": "Potency", "setting": "[11]", "value": "inactive"}, {"measurement": "activity change, negative = inhibition", "setting": "[12]", "value": -29.9, "unit": "%"}]}
{"smiles": "O=C1c2c(O)cccc2[C@@H]([C@@H]2O[C@H](CO)[C@@H](O)[C@H](O)[C@H]2O)c2cc(CO)cc(O)c21", "values": [{"measurement": "Potency", "setting": "[3]", "value": "inactive"}, {"measurement": "Potency", "setting": "[4]", "value": "inactive"}, {"measurement": "Potency", "setting": "[5]", "value": "inactive"}, {"measurement": "Potency", "setting": "[6]", "value": "inactive"}, {"measurement": "outcome", "setting": "[8]", "value": "inactive"}, {"measurement": "Potency", "setting": "[9]", "value": "inactive"}, {"measurement": "outcome", "setting": "[10]", "value": "inactive"}, {"measurement": "Potency", "setting": "[11]", "value": "inactive"}, {"measurement": "activity change, negative = inhibition", "setting": "[12]", "value": -0.84, "unit": "%"}]}
{"smiles": "O=C(O)/C=C/c1ccccc1", "values": [{"measurement": "Potency", "setting": "[3]", "value": "inactive"}, {"measurement": "Potency", "setting": "[4]", "value": "inactive"}, {"measurement": "Potency", "setting": "[5]", "value": "inactive"}, {"measurement": "Potency", "setting": "[6]", "value": "inactive"}, {"measurement": "outcome", "setting": "[8]", "value": "inactive [at 114 µM]"}, {"measurement": "Potency", "setting": "[9]", "value": "inactive"}, {"measurement": "outcome", "setting": "[10]", "value": "inactive [at 114 µM]"}, {"measurement": "Potency", "setting": "[11]", "value": "inactive"}]}
{"smiles": "O=S(=O)(c1cccc2c(Cl)cccc12)N1CCCNCC1", "values": [{"measurement": "outcome", "setting": "[13]", "value": "inactive"}, {"measurement": "outcome", "setting": "[14]", "value": "inactive"}, {"measurement": "Potency", "setting": "[1]", "value": "inactive"}, {"measurement": "outcome", "setting": "[2]", "value": "inactive"}, {"measurement": "Potency", "setting": "[3]", "value": "inactive"}, {"measurement": "Potency", "setting": "[4]", "value": "inactive"}, {"measurement": "Potency", "setting": "[5]", "value": "inactive"}, {"measurement": "Potency", "setting": "[6]", "value": "inactive"}]}
{"smiles": "CC(C)(CO)[C@@H](O)C(=O)NCCC(=O)O", "values": [{"measurement": "Potency", "setting": "[3]", "value": "inactive"}, {"measurement": "Potency", "setting": "[4]", "value": "inactive"}, {"measurement": "Potency", "setting": "[5]", "value": "inactive"}, {"measurement": "Potency", "setting": "[6]", "value": "inactive"}, {"measurement": "outcome", "setting": "[8]", "value": "inactive"}, {"measurement": "Potency", "setting": "[9]", "value": "inactive"}, {"measurement": "outcome", "setting": "[10]", "value": "inactive"}, {"measurement": "Potency", "setting": "[11]", "value": "inactive"}]}
